Most compounds without a hit are left out; they make up all but 3.6% or so of the library.
Sfp inh – inhibitors of Bacillus subtilis Sfp phosphopantetheinyl transferase. Biochemical Sfp PPTase activity, qHTS. Potency, µM, without a hit: largest response in the series, negative = inhibition, hits mostly inhibitors. 310,000 tested, 3.5% active;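 further: the enzyme is Sfp with the accession as filed and its product quenches rhodamine fluorescence; 0% = enzyme reaction without inhibitor and -100% = no enzyme wells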
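Fluorescence-quenching assay with 15 nM Sfp, 5 uM rhodamine-CoA and 12.5 uM BHQ-2-labelled ybbR peptide in pH 7.6 Hepes/MgCl2 buffer. Enzyme was pre-incubated with compound for 15 min at room temperature. Rate was taken from the 30-min fluorescence change (525/598 nm).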
JMJD2E inh – inhibitors of human JMJD2E histone demethylase; B2RXH2; JMJD2E catalytic domain, FDH-coupled NADH fluorescence (FDH is formaldehyde dehydrogenase); Potency, µM (titrated, usually from 57.1 µM), for the others: top-dose activity change, negative = inhibition, usual class: inhibitors; 230,000 tested, 1.6% active; AID 2147; active means well fitted inhibition curve with a large enough effect, not every such curve was filed as active; inconclusive means small, poorly fitted or top-dose-only effect, or another doubt; inactive means no such curve, though single readings can be large or run the other way;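 further: 0% = wells with enzyme and -100% = buffer wells without enzyme; nearly all actives have a fitted effect of over 50% in size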
Target sequence (B2RXH2 1-337 limits assumed): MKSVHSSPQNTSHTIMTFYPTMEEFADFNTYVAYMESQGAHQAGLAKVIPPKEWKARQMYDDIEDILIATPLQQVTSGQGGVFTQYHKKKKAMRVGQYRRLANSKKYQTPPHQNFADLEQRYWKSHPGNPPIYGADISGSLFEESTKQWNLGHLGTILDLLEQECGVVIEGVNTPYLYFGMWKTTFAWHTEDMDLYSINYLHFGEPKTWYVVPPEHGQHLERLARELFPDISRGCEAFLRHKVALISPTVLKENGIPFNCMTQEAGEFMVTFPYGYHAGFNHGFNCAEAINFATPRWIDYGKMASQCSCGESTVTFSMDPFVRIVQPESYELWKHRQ
IMPase Li inh – IMPase inhibition in cells with lithium potentiation; CHO-M1 cells, IP1 TR-FRET (IP-One), carbachol + lithium; Potency, µM (top dose mostly 59.4 µM), without a hit: at the top dose activity, negative = IMPase inhibition, most hits filed as inhibitors; 210,000 tested, 0.35% active;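 further: IP1 builds up when IMPase is blocked and the TR-FRET signal falls; plate controls were basal vehicle for no effect and high inhibitor control for full effect; nearly all actives have a fitted effect of over 50% in size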
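Lithium-sensitised IP1 accumulation assay; M1-expressing CHO cells treated 30 min at 37C with compound. Competitive antibody detection by time-resolved FRET followed a 10 min room-temperature lysis step.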
KAT2A inh – blocks human GCN5L2 histone acetyltransferase | Potency, µM (titrated, usually from 58.9 µM), inactives show at the top dose activity change, negative = inhibition, hits mostly inhibitors | GCN5L2 HAT assay, ThioGlo1 CoA-SH fluorescence | Q92830 | 390,000 tested, 0.21% active; further: on the % scale 0 is the no-effect control and ±100 the full control effect
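GCN5L2 (20nM final) in 50mM HEPES, 0.1mM EDTA pH 7.5, 0.01% Tween-20 was preincubated 15 min at room temperature with compound, then given ThioGlo1 (50uM), H3(1-25) peptide (75uM) and acetyl-CoA (70uM); CoA-thiol fluorescence (Ex340/Em540) was read at 0 and 20 min.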
NPSR antagonist – antagonists of human neuropeptide S receptor cAMP signaling | Potency, µM (doses to about 38.3 µM), without a hit: at the highest dose activity change, negative = inhibition, most hits filed as inhibitors | 220,000 tested, 1% active | Q6W5P4 | AID 1461 | CHO-NPSR cells, cAMP TR-FRET, antagonist mode; further: on the % scale 0 is the no-effect control and ±100 the full control effect; nearly all actives have a fitted effect of over 50% in size
Epigenetic derep – regulators of epigenetic silencing causing reporter derepression in mouse cells; murine LDR cells, GFP reporter derepression, 30 h; Potency, µM (doses to about 53.9 µM), inactives show at the highest dose GFP activation, most hits filed as activators; 280,000 tested, 0.2% active; AID 1865; further: % of control where 0% means no effect; nearly all actives have a fitted effect of over 60% in size
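Readout is the number of GFP-expressing murine LDR cells, counted by cytometry following washing. Cells were treated with compound for 30 h at 37 C; the stably integrated CMV-GFP locus is normally silent.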
Numbers without * were called inactive; u = inconclusive; x = no result shown; ! = not active in a repeat; [ ] = another dose, or the depositor's remark. Unless noted, the call rests on the fitted dose curve; in most records, active means well fitted curve in the direction sought with a large enough effect; inconclusive means small, poorly fitted or top-dose-only effect, or another doubt; inactive means no such curve, though single readings can be large; an effect the other way counts as inactive or inconclusive. Potency means the concentration at half of the fitted maximal effect.

SMILES	Sfp inh	JMJD2E inh	IMPase Li inh	KAT2A inh	NPSR antagonist	Epigenetic derep
COc1ccc(OC)c(NC(=O)C2C3CCC(C3=C(C)C)C2C(=O)O)c1 (centres undefined)	40µM*	-15%	-2%	1%	0%[46.1 µM]	-2%
O=C(Cn1c(=O)n(Cc2ccc(F)cc2)c(=O)c2ccccc21)NCC1CCCO1 (centres undefined)	10%	x	x	-2%	x	x
O=C(NNc1ccc(C(F)(F)F)cc1[N+](=O)[O-])c1ccc(NS(=O)(=O)c2ccc(F)cc2)cc1	7%	-1%	51%	-1%	10µM*	0%
CCC(=O)Nc1ccc(CC)cc1-c1nc2ccccc2n(CC(=O)c2ccc(OC)cc2)c1=O	x	x	x	u	x	1%
O=C1NC(=O)C(c2ccccc2[N+](=O)[O-])=C1Nc1ccc(O)c(Cl)c1	56µM*!	-2%	5%	u	-26%[46.1 µM]	-1%
COc1ccccc1NC(=S)c1ccccc1	32µM*	5%	-2%	0%	9%	0%
Cc1cc2nn(-c3ccc(Cl)cc3)nc2cc1N	-19%	x	x	-28%	x	x
Cc1cccc(NC(=O)CS(=O)(=O)c2cccc3nsnc23)c1	x	x	x	-1%	x	1%
COc1ccc(OC)c(C2N=C(N)Nc3nc4ccccc4n32)c1 (centres undefined)	x	x	x	-7%	x	-3%
O=C(O)Cc1ccc(O)c(O)c1	40µM*	25µM*	0%	-12%	6%[46.1 µM]	7%
O=C(c1ccccc1)C(Sc1ncn[nH]1)c1ccccc1 (centres undefined)	79µM*	u	4%	-29%	-16%[46.1 µM]	-1%
O=C(Nc1ccc(Oc2ccccc2)cc1)C1CCN(c2c3c(nc4ncnn24)CCC3)CC1	-6%	-7%	32%[38.3 µM]	-8%	13µM*	0%
Cc1ccccc1OCC(O)Cn1c(=N)n(Cc2ccccc2)c2ccccc21 (centres undefined)	-24%	0%	x	-8%	10µM*	0%
CO[C@H]1COC(=O)C/C=C\[C@H](C)[C@@H](OC)COC(=O)[C@@H](C)NC(=O)C/C=C\[C@@H]1C	0%	x	x	x	x	0%[10.1 µM]
CN(C)c1ccc(-c2cc(NCc3cccnc3)ncn2)cc1	-3%	u	-13%	-26%	x	-1%
O=C(C[N+]12CN3CN(CN(C3)C1)C2)c1ccc(-c2ccccc2)cc1	x	x	-3%	x	x	x
Cc1ccc(-c2ccc(NC(=O)C3C4C=CC(C4)C3C(=O)O)cc2)o1 (centres undefined)	2.2µM*	u	7%[38.3 µM]	4%	-11%[46.1 µM]	1%
COc1ccc(S(=O)(=O)N2CCN(C3CCCCCCC3)CC2)cc1	40µM*!	u	17%[38.3 µM]	-21%	-6%[46.1 µM]	-1%
C[C@@H]1CC[C@H]2C(=O)NC[C@@H](O)CN2[C@@H]1c1ccc(Br)cc1	5%	x	x	x	x	1%[10.1 µM]
CCCCC1=CC2=CC(=O)C(C)(OC(=O)CC)C(=O)C2=CN1CCCCO (centres undefined)	22%	13µM*!	5%	-17%	1%	1%
COc1ccc(N/N=C(/N=Nc2nc(C)cc(=O)[nH]2)c2ccccc2)cc1	5%	14µM*	63%[38.3 µM]	-6%	-11%[46.1 µM]	u
O=C(NCc1ccco1)c1cccc(Nc2nc3ccc(Br)cc3[nH]2)c1	18%	-3%	12%	-21%	-12%[46.1 µM]	-1%
O=C(NC(=S)Nc1ccccc1[N+](=O)[O-])c1ccccc1	28µM*	0%	x	-14%	-27%	0%
CCOC(=O)c1c(NC(=O)c2noc3c2CCCC3)sc(C)c1C	32µM*	-10%	1%[38.3 µM]	-1%	-2%[46.1 µM]	0%
COc1ccc(-c2nc3cc(NC(=O)COc4ccccc4C)ccc3o2)cc1	x	x	x	-7%	x	2%
c1ccc2c(c1)SCc1c-2[nH]c2ccccc12	u	x	x	22µM*	x	x
COc1cccc(C(c2c(N)[nH]c(=S)[nH]c2=O)c2c(N)[nH]c(=S)[nH]c2=O)c1	79µM*	-7%	x	16%	0%	-1%
N#Cc1cccc(-c2nc(NCCN3CCOCC3)c3ccccc3n2)c1	11%	x	17%	-14%	x	x
